SNCA viab count = cell viability loss counter-screen. 0.12% of 150,000 active. Potency, µM (series often up to 57.1 µM), without a hit: at the highest dose activity change, negative = cytotoxicity, usual class: cytotoxic. AID 1671193. HEK-293-SNCA-luc viability, GF-AFC fluorescence, 24 h;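 note: 0% = DMSO-treated cells and -100% = medium-only wells without cells; nearly all actives have a fitted effect of over 30% in size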
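HEK-293-SNCA-luc cells (1500/well) plated 24 h, then exposed 24 h to a dilution series; GF-AFC added 30 min at 37C, fluorescence 405/540 nm; normalised to medium-only and DMSO wells, Hill fit.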
FLuc inh = inhibitors of firefly (Photinus pyralis) luciferase. P08659. purified P. pyralis luciferase, luminescence, biochemical. Potency, µM (top dose mostly 115 µM), usual class: inhibitors. 2.5% of 76,000 active. AID 1347043; note: % is set by controls: 0 for no effect and ±100 for the full control effect; nearly all actives have a fitted effect of over 65% in size
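Purified P. pyralis luciferase (10nM final) in 50mM Tris acetate pH 7.5, 10mM Mg acetate, 0.01% Tween-20, 0.05% BSA with 10uM D-luciferin and 10uM ATP. Compounds titrated qHTS. Luminescence imaged on CCD.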
HEK293 tox = HEK 293 cell cytotoxicity. HEK 293 viability, ATP luminescence (CellTiter-Glo), 48-72 h. Potency, µM (doses to about 115 µM), for inactives: top-dose activity change, negative = cytotoxicity, hits mostly inhibitors. 6.6% of 94,000 active. AID 1345083; note: % is set by controls: 0 for no effect and ±100 for the full control effect; nearly all actives have a fitted effect of over 60% in size
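ATP-coupled CellTiter-Glo luminescence served as viability read-out, recorded 10 min after reagent addition at room temperature. HEK 293 cells, 250 cells/well, had been incubated with pintool-transferred compound for 48 or 72 hr at 37 degree Celsius.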
3T3 cytotox = NIH 3T3 cell cytotoxicity | NIH 3T3 viability, CellTiter-Glo ATP luminescence, 48-72 h | Potency, µM (top dose mostly 96.7 µM), for the others: at the top dose activity change, negative = cytotoxicity, hits mostly inhibitors | 4.3% of 94,000 active | AID 1345082; note: % is set by controls: 0 for no effect and ±100 for the full control effect; nearly all actives have a fitted effect of over 55% in size
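Cytotoxicity was measured by CellTiter-Glo ATP luminescence after 48 or 72 h compound exposure at 37 °C. Mouse NIH 3T3 fibroblasts were seeded at 400 cells/well and dosed by 23 nL pin transfer.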
SNCA expr inh = inhibitors of alpha-synuclein (SNCA) gene expression; HEK-293 SNCA-luciferase knock-in, luminescence, 24 h; Potency, µM (highest dose often 57.2 µM), for the others: top-dose activity change, negative = inhibition, actives largely listed as inhibitors; 0.17% of 140,000 active; AID 1671194;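 note: plate controls were DMSO cells for no effect and cell-free wells for full effect; nearly all actives have a fitted effect of over 45% in size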
hNpr1 antagonist = blocks ANP-stimulated signaling of human Npr1 receptor | P16066 | HEK293 hNpr1 GloSensor cGMP, ANP-stimulated luminescence | Potency, µM (top dose mostly 46.3 µM), for the others: at the highest dose activity change, negative = inhibition, actives largely listed as inhibitors | 1.6% of 76,000 active | AID 1347048; calls by dose curve; note: % is set by controls: 0 for no effect and ±100 for the full control effect; nearly all actives have a fitted effect of over 60% in size
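HEK293 cells stably expressing human Npr1 and cGMP GloSensor pGS-40F, loaded 2 h with 2% GloSensor reagent, given compound 30 min at room temperature. Luminescence read before and 20 min after 0.1 nM hNppA.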
Npr1 antag conf = confirmation of human Npr1 natriuretic peptide receptor antagonists. shares compounds with hNpr1 antagonist. HEK293 hNpr1 cGMP GloSensor luminescence, ANP-stimulated. Potency, µM (highest dose often 57.6 µM), for the others: at the top dose activity change, negative = inhibition, actives largely listed as inhibitors. 76% of 1,400 active. AID 1347044; calls by dose curve; note: nearly all actives have a fitted effect of over 70% in size
NPR2 antag = antagonizes human Npr2, subtype selectivity check; shares compounds with hNpr1 antagonist; HEK293 hNpr2 GloSensor cGMP luminescence, CNP-stimulated; Potency, µM (series often up to 57.6 µM), inactives show top-dose activity change, negative = inhibition, actives largely listed as inhibitors; 67% of 1,400 active; AID 1347046; calls by dose curve; note: nearly all actives have a fitted effect of over 70% in size
FLuc counter = FLuc enzyme inhibition, Npr1 counter-screen; shares compounds with hNpr1 antagonist; purified FLuc enzyme, luminescence, Km substrate; Potency, µM (doses to about 57.6 µM), inactives show at the top dose activity change, negative = inhibition, usual class: inhibitors; 0.7% of 1,400 active; AID 1347047; note: 0% is about no effect
GloSensor cGMP = counter-screen for Npr1 antagonists: GloSensor control cell line | 69% of 1,400 active | HEK293 GloSensor cGMP, SNP-stimulated, luminescence | shares compounds with hNpr1 antagonist | Potency, µM (top dose mostly 57.6 µM), without a hit: at the top dose activity change, negative = inhibition, hits mostly inhibitors | AID 1347051; calls by dose curve; note: % is set by controls: 0 for no effect and ±100 for the full control effect; nearly all actives have a fitted effect of over 70% in size
* marks the source's active call; other numbers are inactive results; i = inactive; u = inconclusive; x = not tested or not shown; [ ] = dose if it differs, or a comment. The list is not random: actives were taken first. Their share in the collection is about 7.4%. Unless noted, calls come from the whole dose curve; as a rule, active = well fitted curve in the direction sought with a large enough effect; inconclusive = small, poorly fitted or top-dose-only effect, or another doubt; inactive = no such curve, though single readings can be large; an effect the other way counts as inactive or inconclusive. Potency is the fitted concentration of half-maximal effect.

SMILES	SNCA viab count	FLuc inh	HEK293 tox	3T3 cytotox	SNCA expr inh	hNpr1 antagonist	Npr1 antag conf	NPR2 antag	FLuc counter	GloSensor cGMP
O=C(c1cocn1)N1CCNc2cnc(Nc3cccc(C(F)(F)F)c3)nc2C1	-15%[87.6 µM]	i	71µM*	u	-10%[87.6 µM]	32µM*	35µM*	35µM*	-1%[86.2 µM]	31µM*
CC(=O)N1CCN(c2nc3c(s2)CC(C(=O)Nc2cccc(C(C)(C)C)c2)CC3)CC1 (stereo not given)	u	i	u	u	u	18µM*	12µM*	15µM*	27%	11µM*
CCc1noc(CC2CCOC3(CCN(S(=O)(=O)c4cc(F)ccc4C)CC3)C2)n1 (stereo not given)	-1%	i	u	u	35%	u	x	x	x	x
C=C1C2(C)CC3C4(C)OC(C5OC56C4=CC(=O)OC6(C)C)C3(C)C13C(=O)OC(C)C3(O)C2=O (stereo not given)	-10%[23.9 µM]	x	x	x	x	x	x	x	x	x
O=C(Cn1nc2n(c1=O)CCCC2)NCCCc1ccccc1	6%	i	10%	5%	59%	7%	x	x	x	x
CCOc1ccc(NC(=O)c2cc3c(s2)CN(C2CCCC2)C3)cc1	8%	i	u	u	14%	-20%	x	x	x	x
CN(C)Cc1cn([C@H]2CO[C@H]3[C@@H]2OC[C@H]3OC(=O)Nc2cccc(C(F)(F)F)c2)nn1	-4%[87.6 µM]	i	u	u	3%[87.6 µM]	-1%[70.6 µM]	x	x	x	x
CC(C)CN1C(=O)c2cccn2CC1C(=O)NCCN(C)C1CCCCC1 (stereo not given)	-1%	i	2%	-2%	-6%	2%	x	x	x	x
C[S+](=O)([O-])c1ccc(-c2cc(C(=O)NCCc3ccc(Cl)cc3)nn3cccc23)cc1	u	x	u	22µM*	42%	x	u	u	15µM*	u
CN(C)c1ccc(C(=O)NC2CCN(c3cc(-c4ccc(F)cc4)[nH]n3)C2)cc1 (stereo not given)	-10%	i	u	u	-10%	-19%	x	x	x	x
Cc1ccc(C2Cn3nnc(C(=O)N4CCN(C(=O)c5cc(Cl)ccc5F)CC4)c3CO2)cc1 (stereo not given)	-1%	i	u	u	u	u	15µM*	19µM*	-2%	17µM*
Cc1ccc(C(=O)N2CCC3(CC2)NC(=O)N(c2ccccc2Cl)N3)cc1C	-8%	i	u	u	2%	-2%	x	x	x	x
CC(C)(C)C(=O)N1CCC2(CNS(=O)(=O)c3cnccc3O2)C1 (stereo not given)	8%	x	2%	i	-9%	x	x	x	x	x
CC(C)CCN1CCc2ncc(C(=O)NCc3ccccc3)n2CC1	-19%[87.6 µM]	i	u	u	u	-2%[70.6 µM]	x	x	x	x
CN(C(=O)c1c(F)cccc1Cl)C1CCc2nn(C)c(=O)n2CC1 (stereo not given)	4%	i	-7%	i	-5%	2%	x	x	x	x
CNC(=O)c1cc(C)nc2onc(C3CCCN3C(=O)Cc3cccc(OC)c3)c12 (stereo not given)	x	x	-4%	-17%	x	x	x	x	x	x
COc1cc(F)cc(-c2cnc3[nH]cc(CC(=O)NCc4cccnc4)c3c2)c1	2%[87.6 µM]	i	u	u	-1%[87.6 µM]	28µM*	31µM*	31µM*	u	31µM*
CC1(C)[C@H](Cc2cc(COc3ccccc3)on2)C[C@@H]1NC(=O)c1cccs1	u	i	u	40µM*	-18%[87.6 µM]	40µM*	35µM*	40µM*	-2%[86.2 µM]	31µM*
Cc1ncsc1CN1CCCCC1c1nc(CCOc2ccc(F)cc2)no1 (stereo not given)	4%	i	16µM*	u	u	10µM*	22µM*	19µM*	-1%	19µM*
CCCn1cc(C(=O)NC(C)c2cnn(-c3cccc(F)c3)c2C)c(C)n1 (stereo not given)	-12%	i	u	-31%	-20%	2.8µM*	4.3µM*	6.1µM*	4%	3.1µM*
COc1ccc(-c2cc(N3CCCN(C(=O)c4ccc(F)c(Cl)c4)CC3)n[nH]2)cc1	-3%	i	u	u	21%	u	17µM*	14µM*	-1%	6%
COc1ccc(CC(=O)NC2CCN(c3cc(-c4ccc(F)cc4)[nH]n3)CC2)cc1OC	1%	i	u	u	-5%	11µM*	22µM*	19µM*	-1%	22µM*
CN(C)CCNC(=O)c1nc2nc(-c3ccccc3)c(-c3cccnc3)cc2n1C	-8%[87.6 µM]	i	u	u	u	0%[70.6 µM]	x	x	x	x
CC(C)C(=O)N[C@H]1C[C@@H](Cc2cc(CN3CCOCC3)on2)C1(C)C	2%[87.6 µM]	i	-12%[172 µM]	-11%[174 µM]	2%[87.6 µM]	4%[70.6 µM]	x	x	x	x
CN(Cc1ccnc2ccccc12)C(=O)c1cn(Cc2ccc(Cl)cc2)nn1	-28%	i	35µM*	u	-8%	10µM*	14µM*	17µM*	3%	12µM*
CCOC(=O)c1ccc(NC(=O)Cn2c(N(C)Cc3ccccc3)nc(C)cc2=O)cc1	13%	i	40µM*	u	-13%	14µM*	22µM*	22µM*	1%	22µM*
CCOc1ccccc1C(=O)N1[C@@H](c2ccco2)[C@@H](C(=O)O)C[C@]12CCCCN(CCOC)C2=O	x	x	-26%	u	x	x	x	x	x	x
O=C(c1ccc2nc[nH]c2c1)N1CCC(CO)(CCCc2ccccc2)CC1	-4%	i	25µM*	-23%	-10%	11µM*	24µM*	24µM*	6%	22µM*
CCN1c2cc(C(=O)Nc3ccc(Br)c(C)c3)ccc2C(=O)N2CCCC21 (stereo not given)	-3%[12.5 µM]	i	u	-20%	73%	0%	x	x	x	x
COc1cccc(CNc2cc(Cl)nc3ccnn23)c1	-16%[87.6 µM]	i	u	28µM*	-5%[87.6 µM]	u	40µM*	35µM*	2%[86.2 µM]	35µM*

Screens as filed in PubChem BioAssay.
